# Test results taken from PubChem BioAssay AID588742 (Southern Research Specialized Biocontainment Screening …, 2011).
# Hit rate of the full screen: of about 1,800 compounds, about 410 (23%) were called active. The rule behind the calls is not given here. The list is a sample of the results. Entries that show only a call come without a potency. Potency and affinity values are given separately.
# Test: Vero cell cytotoxicity, cytotoxicity control for flavivirus capping enzyme inhibitors (AID 588742)
# Settings: Vero cells viability, cytotoxicity counter-screen; series mostly up to 40 µM
row,Compound,outcome
1,COc1ccc(OC)c2c(C)cc(N3CCCCCC3)nc12,inactive
2,CN(C)c1cc(N/N=C\c2ccccc2)nc(N(C)C)n1,inactive
3,O=C(O)CN1C(=O)/C(=C\c2cc(Br)ccc2OCc2ccccc2F)SC1=S,inactive
4,COc1cccc(CNC(=O)c2cccnc2Sc2ccc(C)cc2C)c1,inactive
5,O=C(CCN1C(=O)S/C(=C\c2ccccc2)C1=O)Nc1ccc(S(=O)(=O)Nc2nccs2)cc1,inactive
6,CCS(=O)(=O)c1nc(S(=O)(=O)c2ccc(Cl)cc2)c(NCCCN2CCCC2=O)s1,inactive
7,[O-][n+]1c2ccccc2[n+]([O-])c2cc(O)ccc21,inactive
8,CC(C)c1cccc(-c2ccc3c(c2)S(=O)(=O)c2cccc(C(=O)O)c2C3=O)c1,inactive
9,COc1cc(/C=N/NC(=S)N/N=C/c2cc(OC)c(OC)c(OC)c2)cc(OC)c1OC,inactive
10,CN(C)c1ccc(N=Nc2ccc(S(=O)(=O)O)cc2)c2ccccc12,inactive
11,CC(=O)NC(CC(=O)OCC(=O)Nc1cc(S(=O)(=O)N2CCCCC2)ccc1C)c1ccccc1 (stereo unspecified),inactive
12,C#CCOc1ccc(/C=C2/C(=O)ON=C2C)cc1Br,inactive
13,Cc1ccc(C)c(S(=O)(=O)/N=C2\C=C(NS(=O)(=O)c3ccccc3)C(=O)c3ccccc32)c1,inactive
14,Cc1cc(C)c(S(=O)(=O)ON2C(=O)c3ccccc3C2=O)cc1C,inactive
15,O=C(OCCCN=C1NS(=O)(=O)c2ccccc21)c1ccc(F)cc1,inactive
16,COc1cc(C2C(C#N)=C(N)OC3=C2C(=O)CC(C)(C)C3)cc([N+](=O)[O-])c1O (stereo unspecified),inactive
17,O=C(NN=Cc1cc(Br)c(O)c(Br)c1)c1ccccc1NS(=O)(=O)c1cccs1,inactive
18,CN(C)c1ccc(NC(=O)c2ccc(Cn3cc([N+](=O)[O-])cn3)cc2)cc1,inactive
19,C/C(CCc1oc2c(Br)cc(Br)cc2c1-c1ccc(C)o1)=N\O,inactive
20,CC(=O)OCCCNc1cc(SCc2ccco2)c2nonc2c1[N+](=O)[O-],inactive
21,CCCC(=O)OCCNc1cc(SCc2ccco2)c2nonc2c1[N+](=O)[O-],inactive

row,Compound,outcome
1,CC(=O)OCCNc1cc(SCc2ccco2)c2nonc2c1[N+](=O)[O-],inactive
2,CN(c1ccccc1)c1ccc(/C=C(/CCC(=O)O)c2nc3ccccc3s2)cc1[N+](=O)[O-],inactive
3,COc1cc(/C=C2\C(=O)N(c3ccc(NC(C)=O)cc3)N=C2c2ccccc2)ccc1O,inactive
4,CCOc1ccc(N2C(=O)C(Cl)=C(Nc3ccccc3O)C2=O)cc1,inactive
5,C=CCOc1c(Br)cc(/C=C2/C(=O)ON=C2C)cc1OC,inactive
6,Cc1cc(C2C(=O)CC(=O)CC2c2ccccc2)on1 (stereo unspecified),inactive
7,COc1cc(/C=C2/C(=N)N3C(c4ccccc4)=CSC3=NC2=O)ccc1OCC(=O)O,inactive
8,CCc1ccc(N=C2NC(=O)/C(=C/c3cc(Br)c(OCC(=O)O)c(OC)c3)S2)cc1,inactive
9,O=C1/C(=C/c2cccs2)SC(=S)N1NS(=O)(=O)c1ccccc1,inactive
10,CCCOC(=O)c1c(-c2ccc(C)cc2C)csc1NC(=O)C1C2CCC(O2)C1C(=O)O (stereo unspecified),inactive
11,COc1cccc(-c2[nH]nc3c2C(c2ccoc2)C(C#N)=C(N)O3)c1 (stereo unspecified),inactive
12,O=S(=O)(O)c1cc2onnc2c2ccccc12,inactive
13,CC1CC(=O)C(C(C2=C(O)CC(C)CC2=O)c2ccccc2)=C(O)C1 (stereo unspecified),inactive
14,Cc1[nH][nH]c(=O)c1C(c1ccc(-c2ccc(Cl)c(C(=O)O)c2)o1)c1c(C)[nH][nH]c1=O,inactive
15,Cc1[nH][nH]c(=O)c1C(c1ccc(-c2cccc(Cl)c2)o1)c1c(C)[nH][nH]c1=O,inactive
16,Cc1[nH]n(-c2ncc(-c3ccccc3)s2)c(=O)c1C(c1ccc(Br)cc1)C(C#N)C#N (stereo unspecified),inactive
17,O=C(O)c1cc([N+](=O)[O-])c(Nc2cccc3ccccc23)c([N+](=O)[O-])c1,inactive
18,O=C1Nc2ccc(F)cc2C12Nc1ccccc1-c1nnc(SCc3ccccc3Cl)nc1O2 (stereo unspecified),inactive
19,CCc1ccc([C@@H]2CC=C(C(=O)O)[C@H](c3ccc(Cl)cc3)N2S(=O)(=O)c2ccc(C)cc2)cc1,inactive
20,O=C(O)[C@H](Cc1ccccc1)N1C(=O)c2c(Cl)c(Cl)c(Cl)c(Cl)c2C1=O,inactive
21,Cc1cc(C)c2nc(N3C(=O)C(O)=C(C(=O)c4ccco4)C3c3cccc(O)c3)sc2c1 (stereo unspecified),inactive

row,Compound,outcome
1,COc1ccc(CNC(=O)CCCC2=NS(=O)(=O)c3ccccc3N2)cc1,inactive
2,Cc1[nH]n(-c2ccccc2)c(=O)c1C(c1ccccc1[N+](=O)[O-])C(C#N)C#N (stereo unspecified),inactive
3,O=C1CCC/C1=C/Nc1ccc2c(c1)OCO2,inactive
4,N#Cc1c2c(c(-c3ccco3)[nH]c1=O)CCCC2,inactive
5,Cn1c(=O)c([N+](=O)[O-])c(Oc2ccccc2)c2ccccc21,inactive
6,O=Nc1c(O)ccc2cc(S(=O)(=O)O)ccc12,inactive
7,COC(=O)c1cc(C(=O)OC)cc(N2C(=O)CC(NNC(=O)c3ccccc3Cl)C2=O)c1 (stereo unspecified),inactive
8,O=C(O)/C=C/C(=O)Nc1ccc(C2(c3ccc(NC(=O)/C=C/C(=O)O)cc3)c3ccccc3-c3ccccc32)cc1,inactive
9,CCCn1nc(NS(=O)(=O)c2cccc3nonc23)c2cc3cccc(C)c3nc21,inactive
10,Cc1ccc(/C=C2\SC(=S)N(NS(=O)(=O)c3ccc(C)cc3)C2=O)cc1,inactive
11,Cc1ccc(-c2nnc(Nc3ccc(CC(N)=O)cc3)c3ccccc23)cc1S(N)(=O)=O,inactive
12,Cc1nc(Nc2ccc(C(=O)O)cc2)nc(Nc2ccc(C(=O)O)cc2)c1[N+](=O)[O-],inactive
13,CC1=CC(=O)C(Sc2ccc(C)cc2)=CC1=O,inactive
14,O=C(CCN1C(=O)/C(=C/c2ccc3c(c2)OCO3)SC1=S)Nc1cccc(C(=O)O)c1,inactive
15,COc1ccc2nc(N3CCC(O)CC3)c(C#N)cc2c1,inactive
16,CCOC(=O)c1c(=O)n(O)c2ccc(C)cc2[n+]1[O-],inactive
17,Cc1ccc(-c2ccc(/C=C3\C(=O)ON=C3c3ccccc3)o2)c([N+](=O)[O-])c1,inactive
18,COc1ccc(/C=C2\C(=O)ON=C2c2ccccc2)cc1OC,inactive
19,COc1cccc(/C=C2/C(=O)NN(c3ccc(C)c(C)c3)C2=O)c1,inactive
